DT40 TDP1 CPT: growth inhibition of DT40 Tdp1-/-;hTDP1 cells with camptothecin (screen for TDP1 inhibitors); chicken DT40 Tdp1-/-;hTDP1 cells + 20 nM CPT, ATP luminescence, 48 h; hit rate 12% among 420,000; AID 686979; Potency, µM (titrated, usually from 46.2 µM), actives largely listed as inhibitors; further: nearly all actives have a fitted effect of over 55% in size
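Chicken DT40 Tdp1-/- cells stably complemented with human TDP1 were seeded at 400 cells/well in medium containing 20 nM camptothecin, exposed to pin-transferred compounds, and grown at 37 °C for at least 48 hr. Viability was read as ATP luminescence.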
IL1B secr inh: inhibitors of inflammasome signaling (IL-1 beta secretion); THP-1 LPS/ATP IL-1B secretion, AlphaLISA, 16 h; hits give low values; activity change, % at 57.5 µM; hit rate 4.7% among 360,000; in the data active means activity change below about -50%; inconclusive means mostly about -30% to -49%
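THP-1 cells pretreated 1 hr with compounds (up to 57.5 uM final), then stimulated with LPS (250 ng/mL final) plus ATP (1.25 mM final); secreted IL-1B measured by AlphaLISA after 16 hr, decreased signal indicating inhibition.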
DT40 TDP1 no CPT: qHTS for Inhibitors of human tyrosyl-DNA phosphodiesterase 1 (TDP1): qHTS in cells in absence of CPT; AID 686978, 2013; Potency, µM (titrated, usually from 46.2 µM), hits mostly inhibitors; DT40 Tdp1-/- hTDP1 cells, no CPT, ATP luminescence, 48 h; hit rate 15% among 420,000; further: nearly all actives have a fitted effect of over 55% in size
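Stably hTDP1-transfected Tdp1-null chicken DT40 cells were treated with library compounds minus camptothecin and grown for at least 48 hr at 37 °C, after which cellular ATP was quantified by luminescence.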
TGFb SMAD3 inh: inhibitors of TGF-b signaling. HepG2 CAGA-GFP TGF-b/SMAD3 reporter, GFP fluorescence, 18 h; TGF-beta stimulated, 500 pg/mL final. Potency, µM (top dose mostly 46.1 µM), usual class: inhibitors. hit rate 1.2% among 410,000; further: nearly all actives have a fitted effect of over 65% in size
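Per well, imaged GFP fluorescence of HEPG2 CAGA-GFP cells gives the signal; cells get compound, then TGF-beta (500 pg/mL final), 18 h at 37 degrees C; %Activity versus -TGF-beta and +DMSO controls.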
TDP1 block: TDP1 (human) enzyme inhibition; Q9NUW8; AID 485290; recombinant TDP1, AlphaScreen DNA substrate cleavage; Potency, µM (doses to about 130 µM), most hits filed as inhibitors; hit rate 0.28% among 350,000; further: nearly all actives have a fitted effect of over 40% in size
Target sequence (Q9NUW8 whole entry, looked up): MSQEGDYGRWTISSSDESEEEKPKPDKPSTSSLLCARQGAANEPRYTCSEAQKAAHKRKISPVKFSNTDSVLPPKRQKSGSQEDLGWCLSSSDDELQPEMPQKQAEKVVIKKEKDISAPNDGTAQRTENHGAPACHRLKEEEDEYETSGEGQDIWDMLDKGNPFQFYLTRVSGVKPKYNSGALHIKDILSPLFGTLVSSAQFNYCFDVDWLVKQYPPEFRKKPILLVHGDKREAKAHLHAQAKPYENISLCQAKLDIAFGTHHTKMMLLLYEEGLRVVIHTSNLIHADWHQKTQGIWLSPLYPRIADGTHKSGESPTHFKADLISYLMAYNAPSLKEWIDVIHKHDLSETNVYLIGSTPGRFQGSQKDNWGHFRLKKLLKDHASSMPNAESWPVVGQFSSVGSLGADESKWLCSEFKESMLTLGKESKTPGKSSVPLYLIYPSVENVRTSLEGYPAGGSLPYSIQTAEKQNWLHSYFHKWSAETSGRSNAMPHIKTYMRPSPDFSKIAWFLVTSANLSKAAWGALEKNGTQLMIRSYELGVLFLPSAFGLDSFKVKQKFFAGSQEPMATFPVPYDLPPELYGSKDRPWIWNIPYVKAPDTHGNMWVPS
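AlphaScreen read-out: signal falls as enzyme removes the 3' tyrosine-FITC from a 5'-biotinylated DNA oligo (15 nM, 5 min, RT). Enzyme was E. coli-made recombinant Tdp1 at 1 nM, exposed to compound for 15 min beforehand; beads 10 ug/ml, 10 min.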
HepG2 tox: kills HepG2 cells in TGF-b inhibitor counter-screen; Potency, µM (titrated, usually from 46.1 µM), most hits filed as cytotoxic; HepG2 CAGA-GFP viability, ATP luminescence, 18 h; AID 588856; hit rate 0.76% among 410,000
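CellTiter-Glo luminescence gave cytotoxicity after 18 hours at 37 degrees C. The cells were HepG2 CAGA-GFP in 1% FBS DMEM, stimulated with 500 pg/mL TGF-beta after compound addition. %Activity was normalised to no-cell wells (complete cell-killing) and DMSO (no toxicity), and curves were fitted and classified.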
Numbers stand for hits; - = inactive; ? = inconclusive; . = not tested or not shown; ! = repeats disagree. In the library only some 18% were active in any assay of this set; here they are far more common. Unless noted, the call rests on the fitted dose curve; in most records, active means well fitted curve in the direction sought with a large enough effect; inconclusive means small, poorly fitted or top-dose-only effect, or another doubt; inactive means no such curve, though single readings can be large; an effect the other way counts as inactive or inconclusive.

SMILES	DT40 TDP1 CPT	IL1B secr inh	DT40 TDP1 no CPT	TGFb SMAD3 inh	TDP1 block	HepG2 tox
CN(CCOc1ccc(Cl)cc1)C(=O)C1CCN(C(=O)c2ccc(Cl)cc2)CC1	?	-61	?	-	-	-
COc1ccc(-c2nc(C)ncc2-c2ccc(Cl)cc2)c(O)c1	15µM	-	-	-	.	-
O=C(NC1CCCCCCC1)c1ccc(Br)o1	-	-	4.61µM	-	.	-
COCC(=O)Nc1cc(C(=O)N2CCc3sccc3C2)c2c(c1)nc(-c1ccncc1)n2C	-	.	-	.	.	.
O=S1(=O)c2ccccc2Nc2ccccc21	-	-73	-	-	.	-
CC(C)(C)c1ccc(S(=O)(=O)/N=C2\C=C(NS(=O)(=O)c3ccccc3)C(=O)c3ccccc32)cc1	21µM	-	21µM	?	-	-
COc1ccc(S(=O)(=O)Nc2cc3c(cc2C(C)=O)OCO3)cc1	10µM	-	4.6µM	-	-	-
Cn1nc(-c2ccccc2)c(C(=O)Nc2ccc(Cl)cc2)c1Cl	-	-	-	-	-	-
O=C(c1ccccc1)[C@@H]1O[C@H]1c1ccc(-c2ccccc2)cc1	4.2µM	.	4.2µM	.	-	.
CN(CC(=O)Nc1cccc(F)c1)C(=O)c1cc(-c2ccccc2)nc2ccccc12	?	-	?	?	-	-
COc1ccc(N(C)C(=O)c2cc(S(=O)(=O)N3CCc4ccccc43)cn2C)c(OC)c1	?	.	?	.	-	-
Cc1ccc(C(C)C)c(OCCNC(=S)Nc2cccc3ccccc23)c1	14µM	-	13µM	?	-	-
N#CCCCc1cn(-c2nc3ccccc3s2)nn1	-	-	-	.	.	.
CCCCCN1C(C(=O)c2ccccc2)=C(NC(=O)c2ccc(OC)c(OC)c2)c2ccccc2S1(=O)=O	21µM	.	16µM	?	-	-
NC(c1ccccc1)c1csc(NC(=O)NCCc2ccccc2)n1 (centres undefined)	?	-63	?	-	.	-
CSC1=NC2(CCN(C(=O)NC3CCCCC3)CC2)N=C1c1ccc(C)cc1	?	.	-	-	-	-
Cc1cc(F)ccc1-c1cc(C(=O)NC2CCCCC2)[nH]n1	-	?	-	-	.	-
CCCCn1c(N)c(N(C)C(=O)c2ccc(Br)o2)c(=O)[nH]c1=O	-	-	-	-	-	-
CCOc1ccc(C(C)=O)cc1CSC(=N)N	?	-	20.6µM	-	-	-
Cc1ccc(CN2CCN(C3CCN(C(=O)c4ccccc4)CC3)C(=O)C2=O)cc1	-	.	-	?	-	-
Cc1ccc(NC(=O)CCCn2c(=O)c3cccn3c3cccnc32)c(C)c1	-	.	-	-	-	-
C[C@@H](Oc1ccc(Oc2cnc3ccc(Cl)cc3n2)cc1)C(=O)O	.	.	.	.	-	.
CCNC(=O)C1(C)CCCN(Cc2ccc(Oc3ccccc3)cc2)C1 (centres undefined)	13µM	-	18.4µM	-	.	-
NS(=O)(=O)c1ccc(NC(=O)COc2ccc(C(=O)c3ccc(F)cc3)cc2)cc1	?	?	12µM	-	.	-
CCOC(=O)c1cc(-c2ccccc2)n(CCC(=O)NCCc2ccc(OC)c(OC)c2)c1C	21µM	.	23µM	-	-	-
SMILES	DT40 TDP1 CPT	IL1B secr inh	DT40 TDP1 no CPT	TGFb SMAD3 inh	TDP1 block	HepG2 tox
COc1ccc(Cl)cc1CNCCSc1nnnn1-c1ccccc1	?	.	?	-	-	-
Cc1cc(NC(=O)Cc2ccccc2)c2ccccc2n1	5.2µM	-	2.6µM	-	-	-
CC(Nc1nc(-c2cccc(Br)c2)cs1)c1nc2cc(Cl)c(N3CCCCC3)cc2n1CCOCCO (centres undefined)	?	-55	?	?	.	-
O=C(Nc1nnc(-c2ccco2)o1)c1ccc(Br)s1	?	-	?	-	.	-
O=C(COc1ncnc2c1cnn2-c1ccccc1)Nc1ccc(S(=O)(=O)N2CCCCC2)cc1	16µM	-	?	-	-	-
CNc1c(Cl)cc(/C=C2\C=Cc3ccccc32)cc1Cl	-	.	-	-	.	-
Cc1cc(N2C(=O)C3C4c5ccccc5C(c5ccccc54)C3C2=O)no1 (centres undefined)	12µM	-	10µM	-	-	-
O=C(CSc1cccc2cccnc12)Nc1cccc(S(=O)(=O)N2CCOCC2)c1	-	-	-	-	-	-
C[C@H](CO)N1C[C@H](C)[C@@H](CN(C)C(=O)Nc2ccccc2)Oc2c(NS(=O)(=O)c3cccs3)cccc2C1=O	-	-	-	?	-	-
Cc1nc2ccc(NC(=S)NCc3ccccc3)cc2nc1C	-	-	-	-	-	-
O=S1(=O)N[C@H](c2ccccc2)C[C@H](c2ccc(C(F)(F)F)cc2)O1	14.6µM	-	?	-	.	-
CNc1nc(-c2ccccn2)nnc1-c1ccccc1	?	-	22.4µM	-	-	-
O=C(N/N=C/c1cn(-c2ccccc2)nc1-c1cc2ccccc2o1)c1ccncc1	26µM	?	18µM	-	-	-
COc1cccc(CN2CC(C(=O)NCc3cnn(C)c3)CCC2=O)c1 (centres undefined)	-	-	-	-	-	-
CC(=O)Nc1ccc(S(=O)(=O)N2CCN(S(=O)(=O)c3ccc(NC(C)=O)cc3)CC2)cc1	-	-	-	-	.	-
CCN(CC)S(=O)(=O)c1ccc(C(=O)NNc2nc(-c3ccccc3)c3cc(Br)ccc3n2)cc1	?	?	?	-	-	-
CN(C)C(=O)NC1CCCCCCC1	.	.	.	.	-	.
C=CCOn1c(=O)c(-c2ccccc2)[n+]([O-])c2ccccc21	-	-	-	-	-	-
COc1ccc2cc(C(=O)Nc3ccc(S(N)(=O)=O)cc3)sc(=O)c2c1OC	-	?	?	-	-	-
Cc1cccc(CN2CCN(C3CN(Cc4cn(Cc5ccccc5C(F)(F)F)nn4)S(=O)(=O)C3)CC2)c1 (centres undefined)	?	-	?	-	.	-
COc1ccc(CCNS(=O)(=O)c2ccc3c(c2)NC(=O)CCS3)cc1OC	11.6µM	-	?	-	-	-
CC(=O)N1N=C(c2ccccc2O)CC1c1cccs1 (centres undefined)	?	-65.2	6.51µM	-	.	-
CC1CCN(c2cc(N3CCC(C)CC3)c([N+](=O)[O-])cc2/C=C(\C#N)c2nn(-c3ccccc3)c(N)c2C#N)CC1	?	-	-	-	-	-
